The panel holds about 83,000 compounds, 20% with a hit somewhere; the sample as a whole holds those more often.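 Single-dose data. Exposure time 48 hours. Values below 10 considered active.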 Activity calls are given as the source filed them.
System: MDA-MB-468 breast
Assay: NCI-60 one-dose screen, 48 h (100 = growth as untreated, 0 = no growth, -100 = all killed)
Settings: 10 µM unless noted

SMILES | growth
O=C(Nn1c2c(sc1=NC1CC1)C(=O)c1ccccc1C2=O)c1cc2ccc1CCc1ccc(cc1)CC2 | 32.4% (inactive)
CC1(C)CCCN1CCCN1c2ccccc2Sc2ccc(Cl)cc21 | 37.6% (inactive)
CC(=O)O[C@H]1C(=O)[C@@]2(C)C([C@H](OC(=O)c3ccccc3)[C@]3(O)C[C@H](OC(=O)[C@H](O)[C@@H](NC(=O)c4ccccc4)c4ccccc4)C(C)=C1C3(C)C)[C@]1(OC(C)=O)CO[C@@H]1C[C@@H]2O (some centres undefined) | -11.7% (active)
O=C(Nc1ccc(F)cc1)ON=C1CCCCC1 | 105% [100 µM] (inactive)
CS(=O)CCCCCN=C=S (centres undefined) | -11.3% (active)
NNc1ncccn1 | 102% (inactive)
COc1ccc(C2CC(c3ccc(Cl)cc3)=NN2/C=C2\SC(=S)N(NC(=O)Cc3ccccc3Nc3c(Cl)cccc3Cl)C2=O)cc1 (centres undefined) | 75.2% (inactive)
COc1ccc2c(c1)c(-c1nonc1-c1cn(C)c3ccc(OC)cc13)cn2C | 29% (inactive)
CCCCC1Nc2nc(SC)n(C)c(=O)c2CN(Cc2ccccc2)C1=O (centres undefined) | 101% (inactive)
Cc1ccc(C2CC(c3cccs3)=NN2c2ccc(S(N)(=O)=O)cc2)s1 (centres undefined) | 16.3% (inactive)
CC(NC(=O)Oc1cccc2ccccc12)c1ccccc1 (centres undefined) | 107% (inactive)
CCSc1sc(-c2ccc(C)cc2)nc1[P+](c1ccccc1)(c1ccccc1)c1ccccc1 | -61.4% (active)
O=Cc1ccc(Cl)c(Cl)c1 | 119% (inactive)
CC(C)=CCNc1ncnc2c1ncn2C1OC(COP(=O)(O)O)C(O)C1O (centres undefined) | 23.3% (inactive)
CCN(c1ccccc1)S(=O)(=O)c1cc([N+](=O)[O-])ccc1Cl | -4.6% (active)
Nc1nc(Nc2ccccc2)c(C=Nc2ccccc2)c(=O)[nH]1 | 99.6% (inactive)
CNc1ccc(CSc2ccc(C)cc2)cc1 | 15.6% (inactive)
Cn1c(C(N)=O)cc2c1-c1nc(Nc3ccccc3)ncc1CCC2 | 53.4% (inactive)
Cc1c(O)cnc2nn(-c3ccccc3)c(=N)n12 | 108% (inactive)
CCCCCCCCCCCC1=NC(C)(C)CN1CC(C)O (centres undefined) | 10% (inactive)
O=C1NC(=O)C(c2coc3cc(Br)ccc23)=C1c1c[nH]c2ccccc12 | 3.29% (active)

SMILES | growth
O=C(/C=C/c1cc2ccccc2[nH]c1=O)/C=C/c1cc2ccccc2[nH]c1=O | -31.7% (active)
CCOC(=O)C1=C(c2ccccc2)N=C2SC=C(c3ccc(Cl)cc3)N2C1c1ccc(Cl)cc1 (centres undefined) | 41.3% (inactive)
O=[N+]([O-])c1cccc(C2CC(c3ccccc3)=Nc3ccccc3S2)c1 (centres undefined) | 86.4% (inactive)
N#Cc1ccc(NC(=O)Nc2ccc(Cc3ccc(NC(=O)Nc4ccc(C#N)cc4)cc3)cc2)cc1 | -7.75% (active)
COc1cccc(CCC(=O)c2cc3c(N)c(C(=O)Nc4ccccc4)sc3nc2C)c1 | 25.2% (inactive)
CCOC(=O)C(=O)CC(=O)c1ccccc1 | 96.9% (inactive)
CCOc1ccc(-c2nonc2NC(=O)c2cccc(C)c2)cc1OCC | 2.82% (active)
CC/C(=N\Nc1nc2ccccc2n1C)c1ccccn1 | -14.5% (active)
CN(C)CCn1c(=O)c2c3cc4c(cc3n(CCN(C)C)c2c2ccc(Cl)cc21)OCO4 | 41% (inactive)
COc1cc2c(cc1-c1c(C)noc1C)ncc1nc(C3CCCCC3)n([C@H](C)COC(F)F)c12 | 38.5% (inactive)
CN1CCN(Cc2ccc(NC(=O)c3cncc(C#Cc4cnc(N)c5cccnc45)c3)cc2C(F)(F)F)CC1 | 15.8% (inactive)
Nc1ncc(-c2ccc(NS(=O)(=O)c3ccc(Cl)c(Cl)c3)cc2)[nH]1 | 90.1% (inactive)
COc1ccc(C2CC(c3cc(Cl)c(C)cc3OC)=NN2c2ccc(S(N)(=O)=O)cc2)cc1OC (centres undefined) | 94.6% (inactive)
Nc1ccc(-c2cc3c(Nc4ccc(Oc5cccc(C(F)(F)F)c5)c(Cl)c4)ncnc3s2)cc1 | -9.82% (active)
c1ccc(-c2ccc3c(c2)C2(CCNCC2)CN3)cc1 | 106% (inactive)
COc1cc2ncn3c(=O)c4c5c(sc4nc3c2cc1OC)CCCCC5 | 107% (inactive)
NNC(=O)/C(=C\c1ccc([N+](=O)[O-])cc1)CC(=O)c1ccc(Cl)c(Cl)c1 | 89.2% (inactive)
NNc1ncnc2nc[nH]c12 | 36.8% (inactive)
COc1ccc2cc(-c3cc(OC)c(OC)c(OC)c3)c(=O)oc2c1 | 46.5% (inactive)
O=S(=O)(NCCCNc1nccc(-c2[nH]c(-c3ccccc3)nc2-c2ccc(Cl)c(O)c2)n1)c1ccc(Br)cc1 | 25.9% (inactive)
CC(=O)Nc1ccc(S(=O)(=O)c2ccnc3cc(Cl)ccc23)cc1 | 9.85% (active)

SMILES | growth
COc1ccc(-c2nc(-c3ccccc3)c(-c3ccccc3)[nH]2)cc1OC1CCCC1 | 40.4% (inactive)
COc1ccc2[nH]c(=O)c(CNc3ccc(Nc4nccc(-c5ccc(Cl)cc5)n4)cc3)cc2c1 | 88% (inactive)
O=c1oc2ccc(I)cc2c(=O)n1-c1ccc(F)cc1F | -8.85% (active)
CCOC(=O)NC(Cc1ccccc1)c1ccccc1 (centres undefined) | 106% (inactive)
CCOC(=O)Nc1ccc(-c2ccc3c(c2)NC(=O)/C3=C\c2ccc[nH]2)cc1 | -8.48% (active)
O=C(O)/C=C\C(=O)N1C/C(=C\c2ccccc2Cl)C(=O)/C(=C/c2ccccc2Cl)C1 | -75.2% (active)
CCN(CC)CCCC(C)Nc1c2ccc(C)cc2nc2ccc(OC)cc12 (centres undefined) | -65.1% (active)
CC(=O)c1c(C)nc2ccccc2c1/C=C/c1ccc(F)cc1 | 46.1% (inactive)
Cc1ccc(C)c2c1sc1nc(N3CCOCC3)c(C#N)c(=O)n12 | 86.9% (inactive)
N=C(N)c1ccc(-c2ccc(-c3ccc(-c4cccs4)s3)s2)cc1 | 96.5% (inactive)
COc1ccccc1NC(=O)Nc1ccc(-c2nc3ccccc3o2)cc1 | 101% (inactive)
Cn1cc(-c2ccc3nc(-c4ccc(CC(=O)ONc5cc(C(C)(C)C)on5)cc4)cnc3c2)cn1 | 45.8% (inactive)
COc1ccc(-c2cc(-c3ccc(Cl)cc3)c(C#N)c(=O)n2CCCCCC(=O)Nc2ccccc2N)cc1 | 53.1% (inactive)
CC/C(=C(/c1ccc(Cl)cc1)c1ccc(OCCN(C)C)cc1)c1ccc(Cl)cc1 | 50.7% (inactive)
CCN(CC)CCCC(C)Nc1cnc(C(=O)Nc2cccc3ccc(OC)nc23)cn1 (centres undefined) | 79.1% (inactive)
O=c1c2cc(-c3ccc(F)cc3F)ccc2n(Nc2ccccc2)c(=O)n1-c1cccc(C(F)(F)F)c1 | -10.4% (active)
Cc1cc(C)c(C#N)c(SCC(=O)c2sc3c(C#N)c(C)cc(C)[n+]3c2[O-])n1 | 4.32% (active)
O=C1Nc2ccccc2/C1=C/C(=N/c1nnc(-c2ccccc2)s1)c1ccccc1 | 56% (inactive)
Cn1c(N2N=C(c3ccc(Cl)cc3)CC2c2ccccc2)nc(-c2ccccc2)c(C#N)c1=O (centres undefined) | 74% (inactive)
CNCCNc1nc2ccccc2c2c(=O)c3cc(F)ccc3oc12 | 59.1% (inactive)
CCOC(=O)/C(F)=C/C1CC1CCc1cccc(C(F)(F)F)c1 (centres undefined) | 109% (inactive)

SMILES | growth
O=C(O)C(O)C(O)C(=O)O.[NH-]C1CCCCC1[NH-].[Pt+2] (centres undefined) | 95.5% (inactive)
O=C(CNC(=O)c1cccc2ccccc12)Nc1ccccc1Oc1ccc(O)cc1 | 27.5% [5 µM] (inactive)
CCCCCN(CCCCC)CCC[C@@H](C)[C@H]1CC[C@H]2[C@@H]3[C@H](OCCCN)C[C@@H]4C[C@H](OCCCN)CC[C@]4(C)[C@H]3C[C@H](OCCCN)[C@]12C | 71.1% (inactive)
CC(C)(C)OC(=O)CN1CCc2c(sc3ncnc(N/N=C/c4cccc5ccccc45)c23)C1 | 34.3% (inactive)
CN(C)CCCSc1ccccc1NC1=C(Cl)C(=O)C(Nc2ccccc2SCCCN(C)C)=C(Cl)C1=O | -61.4% (active)
CCOC(=O)Nc1ccc2nc(N3CCCCCC3)sc2c1 | -4.19% (active)
Oc1ccc2ccccc2c1N=Nc1ccccn1 | -28.6% (active)
O=C(Nc1ccc(-n2cc(-c3ccncc3)c(-c3ccc(Cl)c(O)c3)n2)cc1)N1CCOCC1 | 112% (inactive)
CCCCCCCCCc1ccc(OCCOCCOCCOCCOCCOCCOCCOCCOCCO)cc1 | -11.7% (active)
CCCCCC#CC1OC23CCCCC2C(C#N)(C(=N)O3)C1(C#N)C#N (centres undefined) | 92.6% (inactive)
O=C(O)CCC(=O)OC(C1CO1)C(OC(=O)CCC(=O)O)C1CO1 (centres undefined) | 99% (inactive)
COc1ccc(/C=C2\CS(=O)(=O)C/C(=C\c3ccc(OC)cc3)C2=O)cc1 | -85.3% (active)
CCOC(=O)c1c(C(=O)c2cn(C)c3ccc(Br)cc23)c(-c2cn(C)c3ccc(Br)cc23)n(NC(=O)OC(C)(C)C)c1C | 41.5% [100 µM] (inactive)
O=C(N=Nc1c(Cl)c(O)c2ccccc2c1O)C(=O)Nc1cccc(C(F)(F)F)c1 | 80.8% (inactive)
O=[N+]([O-])c1ccc(O)c(-c2nc3ccccc3s2)c1 | 63.5% (inactive)
CCC(C)[C@H]1O[C@]2(CC[C@@H]1C)C[C@@H]1C[C@@H](C/C=C(\C)[C@@H](OC3C[C@H](OC)C(O[C@H]4C[C@H](OC)[C@@H](O)[C@H](C)O4)[C@H](C)O3)[C@@H](C)/C=C/C=C3\CO[C@@H]4[C@H](O)C(C)=C[C@@H](C(=O)O1)[C@]34O)O2 (some centres undefined) | 10.5% (inactive)
COc1ccc(-c2c(N)n[nH]c2-c2cc3c(c(OC)c2OC)OCO3)cc1 | 104% (inactive)
CN1CCN(Cc2ccc(NC(=O)c3cncc(C#Cc4cncn5ccnc45)c3)cc2C(F)(F)F)CC1 | 125% (inactive)
Nc1ncnc2c1N=C(c1ccc(Br)cc1)CC(c1cccc(Nc3ccnc4cc(C(F)(F)F)ccc34)c1)N2 (centres undefined) | 60.7% (inactive)
CCC(=O)NC(O)C(Cl)(Cl)C(C)Cl (centres undefined) | 92.5% (inactive)
Cc1ncc(C(=O)Nc2ccc(CN3CCN(C)CC3)c(C(F)(F)F)c2)cc1C#Cc1ccc(N)nc1 | 10.9% (inactive)

— PubChem BioAssay (NCI)
